Data: PubChem BioAssay (NCATS)
Inconclusive results are not listed. Calls of active or inactive are those of the source. The call rests on the fitted dose curve; in most records, active means well fitted inhibition curve with a large enough effect; inconclusive means small, poorly fitted or top-dose-only effect; inactive means flat fitted curve, though single readings scatter.

What was measured:
Assay in all cases: qHTS profiling for inhibitors of Plasmodium falciparum proliferation (AID 504749); further: nearly all actives have a fitted effect of over 60% in size
Conditions in all cases: P. falciparum in erythrocytes, SYBR Green DNA, 72 h; series mostly up to 28.7 µM
[1] = test system: CP286
Outline: (§1)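 Each compound contacts P. falciparum-infected red blood cells for 72 h at 37 C; lysis buffer (Tris, EDTA, saponin, Triton X, SYBR Green I) is added and fluorescence measured next morning; values normalized to controls.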

[2] = test system: CP291
Outline: as §1

[3] = test system: CP297
Outline: as §1

[4] = test system: CP305
Outline: as §1

[5] = test system: CP315
Outline: as §1

[6] = test system: CP325
Outline: as §1

[7] = test system: CP329
Outline: as §1

[8] = test system: CP335
Outline: as §1

[9] = test system: DFO2036
Outline: as §1

[10] = test system: DIV14
Outline: as §1

Measured: Potency
Potency means the concentration at half of the fitted maximal effect.

O=C(O)COc1nn(Cc2ccccc2)c2ccccc12
inactive: [1] | [2] | [3] | [4] | [5] | [6] | [7] | [8] | [9] | [10]

O=C(O)CC(O)C(=O)O (stereo unspecified)
inactive: [1] | [2] | [3] | [4] | [5] | [6] | [7] | [8] | [9] | [10]

CCCn1cnc2c1c(=O)n(CCCCC(C)=O)c(=O)n2C
inactive: [1] | [2] | [3] | [4] | [5] | [6] | [7] | [8] | [9] | [10]

CCCCOC(=O)c1ccc(O)cc1
inactive: [1] | [2] | [3] | [4] | [5] | [6] | [7] | [8] | [9] | [10]

Cc1c(Cl)cccc1Nc1ccccc1C(=O)O
inactive: [1] | [2] | [3] | [4] | [5] | [6] | [7] | [8] | [9] | [10]

O=C(CCCN1CCN(c2ccccn2)CC1)c1ccc(F)cc1
inactive: [1] | [2] | [3] | [4] | [5] | [6] | [7] | [8] | [9]

O=C1OC(OC(=O)c2cccnc2Nc2cccc(C(F)(F)F)c2)c2ccccc21 (stereo unspecified)
inactive: [1] | [2] | [3] | [4] | [5] | [6] | [7] | [8] | [9] | [10]

Oc1cccc(O)c1
inactive: [1] | [2] | [3] | [4] | [5] | [6] | [7] | [8] | [9] | [10]

OCC(O)CN1CCN(c2ccccc2)CC1 (stereo unspecified)
inactive: [1] | [2] | [3] | [4] | [5] | [6] | [7] | [8] | [9] | [10]

Cc1cccc(C)c1NC(=O)CN(CC(=O)O)CC(=O)O
inactive: [1] | [2] | [3] | [4] | [5] | [6] | [7] | [8] | [9] | [10]

C[C@H](N)[C@H](O)c1cccc(O)c1
inactive: [1] | [2] | [3] | [4] | [5] | [6] | [7] | [8] | [9] | [10]

CCCCCCCCCCCCCCCC(=O)NCCO
inactive: [1] | [2] | [3] | [4] | [5] | [6] | [7] | [8] | [9] | [10]

O=C(O)[C@@H]1CSCN1
inactive: [1] | [2] | [3] | [4] | [5] | [6] | [7] | [8] | [9] | [10]

NCCNCCNCCNCCN
inactive: [1] | [2] | [3] | [4] | [5] | [6] | [7] | [8] | [9] | [10]

CCCCc1ncc(/C=C(\Cc2cccs2)C(=O)O)n1Cc1ccc(C(=O)O)cc1
inactive: [1] | [2] | [3] | [4] | [5] | [6] | [7] | [8] | [9] | [10]

Cc1cc(CC(=O)O)n(C)c1C(=O)c1ccc(Cl)cc1
inactive: [1] | [2] | [3] | [4] | [5] | [6] | [7] | [8] | [9] | [10]

CC1(C)OC(=O)NC1=O
inactive: [1] | [2] | [3] | [4] | [5] | [6] | [7] | [8] | [9] | [10]

O=C1NC(=O)[C@@]2(CCOc3ccc(F)cc32)N1
inactive: [1] | [2] | [3] | [4] | [5] | [6] | [7] | [8] | [9] | [10]

CC(=O)Nc1ccc(/C=N/NC(N)=S)cc1
inactive: [1] | [2] | [3] | [4] | [5] | [6] | [7] | [8] | [9] | [10]

O=C(O)CN1C(=O)c2cccc3cccc(c23)C1=O
inactive: [1] | [2] | [3] | [4] | [5] | [6] | [7] | [8] | [9] | [10]

Cc1ccc(C(C)C)cc2c(C)ccc1-2
inactive: [1] | [2] | [3] | [4] | [5] | [6] | [7] | [8] | [9]

Cc1cccc(Nc2cc(Cl)nc(SCC(=O)O)n2)c1C
inactive: [1] | [2] | [3] | [4] | [5] | [6] | [7] | [8] | [9] | [10]

CCCCN(CCCC)CC(O)c1cc(Cl)cc2c1-c1ccc(Cl)cc1/C2=C/c1ccc(Cl)cc1 (stereo unspecified)
active: [1] 31.6 nM | [2] 37.9 nM | [3] 33.8 nM | [4] 107 nM | [5] 53.6 nM | [6] 42.6 nM | [7] 47.8 nM | [8] 23.9 nM | [9] 12.6 nM

O=C1NS(=O)(=O)c2ccccc21
inactive: [1] | [2] | [3] | [4] | [5] | [6] | [7] | [8] | [9] | [10]

N[C@@H](CSCCCO)C(=O)O
inactive: [1] | [2] | [3] | [4] | [5] | [6] | [7] | [8] | [9] | [10]

C=Cc1c(C)c2cc3[nH]c(cc4nc(cc5nc(cc1[nH]2)C(C)=C5CCC(=O)O)C(CCC(=O)O)=C4C)c(C)c3C=C
inactive: [1] | [2] | [3] | [4] | [5] | [6] | [7] | [8] | [9] | [10]

CC1=C(CC(=O)O)c2cc(F)ccc2/C1=C\c1ccc(S(C)=O)cc1 (stereo unspecified)
inactive: [1] | [2] | [3] | [4] | [5] | [6] | [7] | [8] | [9] | [10]

CC12CCC(CC1)C(C)(C)O2
inactive: [1] | [2] | [3] | [4] | [5] | [6] | [7] | [8] | [9] | [10]

CC(=O)NC(Cc1ccccc1)C(=O)O (stereo unspecified)
inactive: [1] | [2] | [3] | [4] | [5] | [6] | [7] | [8] | [9] | [10]

CC(=O)c1ccc2c(c1)N(CCCN(C)C)c1ccccc1S2
inactive: [1] | [2] | [3] | [4] | [5] | [6] | [7] | [8] | [9]

O=S(=O)(O)c1cc(I)c(O)c2ncccc12
inactive: [1] | [2] | [3] | [4] | [5] | [6] | [7] | [8] | [9] | [10]

Nc1ccc(S(=O)(=O)Nc2nccs2)cc1
inactive: [1] | [2] | [3] | [4] | [5] | [6] | [7] | [8] | [9] | [10]

[O-][n+]1cccc(CO)c1
inactive: [1] | [2] | [3] | [4] | [5] | [6] | [7] | [8] | [9] | [10]

O=C(Oc1ccccc1C(=O)O)c1ccccc1O
inactive: [1] | [2] | [3] | [4] | [5] | [6] | [7] | [8] | [9] | [10]

O=S(=O)(O)NC1CCCCC1
inactive: [1] | [2] | [3] | [4] | [5] | [6] | [7] | [8] | [9] | [10]

CCC(=O)Nc1ccc(O)cc1
inactive: [1] | [2] | [3] | [4] | [5] | [6] | [7] | [8] | [9] | [10]

NC(=O)NC(=O)Cc1ccccc1
inactive: [1] | [2] | [3] | [4] | [5] | [6] | [7] | [8] | [9] | [10]

C[C@H]1O[C@@H](n2cc(F)c(=O)[nH]c2=O)[C@H](O)[C@@H]1O
inactive: [1] | [2] | [3] | [4] | [5] | [6] | [7] | [8] | [9] | [10]

Oc1cn2c(n1)Nc1ccc(Cl)c(Cl)c1C2
inactive: [1] | [2] | [3] | [4] | [5] | [6] | [7] | [8] | [9] | [10]

O=C(O)c1ccccc1-c1ccc(C(F)(F)F)cc1
inactive: [1] | [2] | [3] | [4] | [5] | [6] | [7] | [8] | [9] | [10]

CC[C@@]1(c2ccccc2)NC(=O)N(C)C1=O
inactive: [1] | [2] | [3] | [4] | [5] | [6] | [7] | [8] | [9] | [10]

O=Cc1ccccc1C=O
inactive: [1] | [2] | [3] | [4] | [5] | [6] | [7] | [8] | [9] | [10]

CC(O)COc1ccccc1 (stereo unspecified)
inactive: [1] | [2] | [3] | [4] | [5] | [6] | [7] | [8] | [9] | [10]

CC1(C)CO[C@@H](CC(=O)O)CN1
inactive: [1] | [2] | [3] | [4] | [5] | [6] | [7] | [8] | [9] | [10]

COc1ccc2c(c1)C(=O)N(CCc1ccc(S(=O)(=O)NC(=O)NC3CCCCC3)cc1)C(=O)C2(C)C
inactive: [1] | [2] | [3] | [4] | [5] | [6] | [7] | [8] | [9] | [10]

COc1cc2[nH]c(=O)[nH]c(=O)c2cc1OC
inactive: [1] | [2] | [3] | [4] | [5] | [6] | [7] | [8] | [9] | [10]

C[C@@H]1CN(c2c(F)c(F)c3c(=O)c(C(=O)O)cn(C4CC4)c3c2F)C[C@H](C)N1
inactive: [1] | [2] | [3] | [4] | [5] | [6] | [7] | [8] | [9] | [10]

C[C@](N)(Cc1ccc(O)cc1)C(=O)O
inactive: [1] | [2] | [3] | [4] | [5] | [6] | [7] | [8] | [9] | [10]
